Assay outcomes deposited in PubChem by several laboratories.
An excerpt weighted towards active compounds, which were near 1.3% of everything screened.
S1P2 antag: blocks the human S1P2 receptor; O95136; cell-based S1P2 antagonist assay, inhibition at 5 uM; inhibition, % at 5 µM; AID 736; 0.21% of 97,000 active; in the data active = inhibition above about 45%;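 also: CRE beta-lactamase reporter cells expressing human S1P2 stimulated with S1P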
GALR2 blocker: antagonists of human galanin receptor 2 (GALR2); GALR2-expressing cells, antagonist mode; inhibition, % at 4 µM; 0.39% of 140,000 active; in the data active = inhibition above about 27%;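 also: cells stimulated with galanin 1-16 at roughly its EC80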
Target sequence (O43603 whole entry, looked up): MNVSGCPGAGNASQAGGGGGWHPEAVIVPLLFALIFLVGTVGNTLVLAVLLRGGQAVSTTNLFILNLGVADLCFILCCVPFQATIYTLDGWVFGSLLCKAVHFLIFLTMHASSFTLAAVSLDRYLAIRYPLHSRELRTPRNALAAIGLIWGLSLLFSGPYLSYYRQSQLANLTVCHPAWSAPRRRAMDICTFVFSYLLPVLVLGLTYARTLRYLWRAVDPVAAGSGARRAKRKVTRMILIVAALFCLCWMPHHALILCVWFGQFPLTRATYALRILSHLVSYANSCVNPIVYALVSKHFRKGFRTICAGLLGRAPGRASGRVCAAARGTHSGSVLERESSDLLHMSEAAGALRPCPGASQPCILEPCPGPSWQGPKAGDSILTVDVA
Calb biofilm kill: kills Candida albicans biofilms; C. albicans biofilm + clotrimazole, Alamar Blue; inhibition, % at 6 µM; 0.14% of 85,000 active; AID 834;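 active = inhibition above 20%; inactive = inhibition below 20%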;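 also: preformed 24 hr biofilms exposed to compound for 48 hr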
Smad3 inh: inhibitors of human Smad3 transcription factor binding; TR-FRET Smad3/Dy647-FoxH1 peptide binding, europium anti-His; 0.29% of 88,000 active; AID 630; inhibition, % at 25 µM;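 active = compounds that reduce the energy-transfer binding signal between the protein and its labelled peptide by more than half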
S1P2 agonist: activates the human S1P2 receptor. S1P2-expressing cell line, agonist reporter read-out. 0.46% of 97,000 active. activation, % at 4.5 µM. O95136; in the data active = activation above about 16%
GALR2 agonist: agonists of human galanin receptor 2 (GALR2); O43603; GALR2-expressing cells, agonist activation read-out; activation, % (test concentration not listed); 0.48% of 140,000 active; AID 803; in the data active = activation above about 5%, passing the limit was not always enough
A number is an active result; 0 = inactive; - = no result shown; [ ] = dose if it differs, or a comment.

SMILES	S1P2 antag	GALR2 blocker	Calb biofilm kill	Smad3 inh	S1P2 agonist	GALR2 agonist
COc1ccc(-c2cn(-c3ccc(C)cc3)c(=O)n2CC(=O)Nc2cccc(F)c2)cc1	0	0	0	0	0	15
O=S(=O)(c1ccc2ccccc2c1)N1CCN(S(=O)(=O)c2ccc3ccccc3c2)CC1	-	-	-	91	-	-
CCN(CC)CC(=O)N1N=C(c2cccs2)CC1c1ccco1 (configuration not stated)	0	0	-	-	0	0
O=[N+]([O-])c1c(NCCCO)cc(Sc2ccc(Cl)cc2)c2nonc12	-	0	-	-	-	5.0
C=CCn1c(N)cc(=O)nc1SCC(=O)Nc1ccccc1	0	0	0	0	80	0
CCN(CC)c1c2c(c(C#N)c3nc4ccccc4n13)CCC2	0	0	0	0	19.5	0
CCOC(=O)c1cc2c(=O)n3ccccc3nc2n(CC2CCCO2)c1=NC(C)=O (configuration not stated)	0	0	0	0	26	24
Nc1oc2ccc(F)cc2c(=O)c1C=O	-	0	-	-	-	0
Cc1cc2ccc(OC(=O)c3ccc(N=C(N)N)cc3)cc2oc1=O	-	-	-	0	-	-
COc1ccc2cc(/C=N/NC(=O)CN(c3ccccc3)S(=O)(=O)c3ccccc3)c(Cl)nc2c1	-	0	-	-	-	6.5
Cc1ccc(-c2nn3c(C)nnc3c3ccccc23)cc1S(=O)(=O)N1CCN(CCO)CC1	0	0	0	0	0	0
O=C(NCCc1ccc(Cl)cc1)C1CCCN(S(=O)(=O)c2cnc[nH]2)C1 (configuration not stated)	0	0	25	0	0	0
N#Cc1cc2c(nc1SCC(=O)N1CCCCC1)CCCCC2	0	0	0	0	0	0
Cc1ccnc2nc(C(=O)OCC(=O)NCCc3ccccc3)nn12	-	0	-	-	-	0
Cc1nn(-c2nc3ccccc3s2)c(N)c1-c1ccccc1	0	0	0	0	22.2	0
COCCN(CCOC)S(=O)(=O)c1ccc(OC)cc1	0	0	0	0	0	0
Cc1ccc(Cn2cccc(NC(=O)NCc3ccccc3)c2=O)cc1	0	0	-	-	0	0
Clc1ccc2oc(-c3cccnc3NCc3ccccc3)nc2c1	0	0	-	-	25	0
C[N+](C)(C)CCN[N@+]1(C)CCCc2ccccc21	-	-	-	103	-	-
O=C(Nc1ccc(N2CCOCC2)cc1)Nc1ccc2nc(-c3ccco3)c(-c3ccco3)nc2c1	0	32	0	0	0	0
Nc1nc(N)c2[nH]cnc2n1 (tested in a mixture with another compound)	-	-	-	0	-	-
CCOC(=O)c1cccc(NC(=O)C(NS(=O)(=O)c2ccc3c(c2)CCN3C(C)=O)C(C)C)c1 (configuration not stated)	-	0	-	-	-	0
Cc1cccn2c(=O)c3cc(C(=O)NC4CCCC4)c(=N)n(C4CCCC4)c3nc12	-	0	-	-	-	5.0
O=C(O)/C=C/C(=O)Nc1ncn[nH]1	-	-	-	0	-	-
Cc1cc(=O)oc2cc(O)c(CN(C)CC(=O)O)cc12	-	-	-	0	-	-
SMILES	S1P2 antag	GALR2 blocker	Calb biofilm kill	Smad3 inh	S1P2 agonist	GALR2 agonist
CC(=O)c1c(C)[nH]c(C(=O)N2c3ccccc3CC2C)c1C (configuration not stated)	0	0	27	0	0	0
N=C1CCC[C@H]1C(=S)SCCC(N)=O	-	-	-	0	-	-
Nc1ncnc2c1ncn2[C@H]1O[C@@H](C(=O)O)[C@H](O)[C@H]1O	-	-	-	0	-	-
N=c1c2c(-c3ccccc3)c(-c3ccccc3)n(Cc3ccco3)c2ncn1Cc1ccccc1	0	0	43	0	0	0
N=c1c(-c2nc3ccccc3[nH]2)cc(C(=O)c2cccs2)nn1-c1ccc(Cl)cc1	0	0	0	0	30	0
Cc1cc(N=Cc2c(CO)cnc(C)c2O)c(N=Cc2c(CO)cnc(C)c2O)cc1C.[Zn]	-	-	-	93	-	-
CCc1nccn1S(=O)(=O)c1cc(C)c(OC)cc1C	0	0	0	0	16	0
COC(=O)c1cnc(SC)nc1C	0	0	-	-	0	0
COC(=O)[C@@H]1C[C@]2(OC(=O)c3ccccc3)C=CC(=O)C[C@@H]2N1C(=O)OCc1ccccc1	-	28.0	-	-	-	0
Cn1c(-c2cc3ccc(OC(=O)C(C)(C)C)cc3oc2=O)nc2ccccc21	0	0	0	0	34	46
O=C(O)[C@H]1CCCC[C@@H]1c1c2ccc(=O)c(O)c-2oc2c(O)c(O)ccc12	-	-	-	101	-	-
N#C/C(=C/c1ccc(-c2ccc(S(N)(=O)=O)cc2)o1)C(=O)Nc1ccccc1	-	0	-	-	-	0
CCN(CC)S(=O)(=O)c1ccc(N=Cc2c(C)c(C#N)c(=O)n(C)c2O)cc1	-	0	-	-	-	0
O=C(NCCCN1CCC(Cc2ccccc2)CC1)C1CC(=O)N(C2CCCCCC2)C1 (configuration not stated)	0	0	0	0	0	0
O=c1cc(-c2c(F)c(F)c(F)c(F)c2F)oc2c(F)c(F)c(F)c(F)c12	-	69	0	0	-	0
COc1cc(-c2nn3c(Cc4ccccc4)nnc3s2)cc(OC)c1OC	0	0	0	0	21	0
Cc1nccn1-c1c2c(c(C#N)c3nc4ccccc4n13)CCC2	-	-	0	0	-	-
O=C(CSCc1c(Cl)cccc1Cl)Nc1ccccc1-c1ccccc1	-	0	-	-	-	0
COc1cc(/C=C(\C#N)c2nc3ccc(C)cc3[nH]2)c([N+](=O)[O-])cc1OC	0	0	-	-	18.3	0
Nc1ccn([C@H]2O[C@@H](COP(=O)(O)O)[C@H](O)[C@H]2O)c(=O)n1	-	-	-	79	-	-
COCCCn1c(=NC(=O)c2ccncc2)c(C#N)cc2c(=O)n3cccc(C)c3nc21	-	0	-	-	-	5.6
CCOC(=O)C1C(=O)CC(C)(O)C(C(=O)OCC)C1c1ccccc1 (configuration not stated)	108	0	0	0	0	0
Nc1ccc2c(c1)C(=O)C(=O)c1ccccc1-2	0	0	0	73[fluorescence artefact?]	0	0
CC(CCc1ccccc1)NC(=O)C(Cc1ccccc1)NS(=O)(=O)c1cccs1 (configuration not stated)	0	0	33	0	0	0
CCCOC(=O)c1ccc(NC(=O)C(CC)CC)cc1	-	0	-	-	-	0
SMILES	S1P2 antag	GALR2 blocker	Calb biofilm kill	Smad3 inh	S1P2 agonist	GALR2 agonist
Cc1cccn2c(=O)c3cc(C#N)c(=NC(=O)c4ccncc4)n(CCCOC(C)C)c3nc12	0	0	0	0	18	0
CCn1c(=O)c(C(=O)Nc2nc3ccccc3[nH]2)c(O)c2ccccc21	79	0	-	-	0	0
Cc1ccccc1-c1cc(C(=O)Nc2sc(C)c(C)c2C(N)=O)c2ccccc2n1	0	0	-	-	17	0
Cn1c(=O)c2c(ncn2CC(O)CO)n(C)c1=O (configuration not stated)	-	0	0	0	-	0
Cc1ccc(Nc2nc3ccccc3nc2-n2nc(C)cc2C)cc1	0	0	0	0	20	0
Nc1ccn([C@@H]2O[C@H](CO)[C@@H](O)[C@@H]2O)c(=O)n1	-	0	-	-	-	0
C[N+]1(CCC[N+]2(C)C[C@@H]3[C@H](C2)[C@@H]2C=C[C@H]3CC2)CCOCC1 (some centres not stated)	-	-	-	0	-	-
CCc1cccc(OCCCn2ccnc2)c1	-	0	-	-	-	0
